Screening data: PubChem, National Center for Advancing Translational Sciences (NCATS)
HEK293 tox = cytotoxicity in counter-screen for GLP-1R inverse agonists | HEK293 cAMP-luciferase reporter cells, luminescence, 24 h | Potency, µM (top dose mostly 38.3 µM), most hits filed as inhibitors | hit rate 0.13% among 410,000;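 also: loss of luciferase light is scored as toxicity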
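To flag toxic compounds, the library was rerun on cells for 24 hr at 37 deg C and 5% CO2. Viability-linked luminescence was captured 12 min after adding luciferase detection reagent.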
GLP-1R inv ag = GLP-1 receptor (human) inverse agonism | HEK293 GLP-1R CRE-luciferase, luminescence, 24 h; GLP-1R form is constitutively active | Potency, µM (titrated, usually from 38.3 µM), hits mostly inhibitors | hit rate 1.6% among 410,000; also: nearly all actives have a fitted effect of over 55% in size
Target sequence (P43220 whole entry, looked up): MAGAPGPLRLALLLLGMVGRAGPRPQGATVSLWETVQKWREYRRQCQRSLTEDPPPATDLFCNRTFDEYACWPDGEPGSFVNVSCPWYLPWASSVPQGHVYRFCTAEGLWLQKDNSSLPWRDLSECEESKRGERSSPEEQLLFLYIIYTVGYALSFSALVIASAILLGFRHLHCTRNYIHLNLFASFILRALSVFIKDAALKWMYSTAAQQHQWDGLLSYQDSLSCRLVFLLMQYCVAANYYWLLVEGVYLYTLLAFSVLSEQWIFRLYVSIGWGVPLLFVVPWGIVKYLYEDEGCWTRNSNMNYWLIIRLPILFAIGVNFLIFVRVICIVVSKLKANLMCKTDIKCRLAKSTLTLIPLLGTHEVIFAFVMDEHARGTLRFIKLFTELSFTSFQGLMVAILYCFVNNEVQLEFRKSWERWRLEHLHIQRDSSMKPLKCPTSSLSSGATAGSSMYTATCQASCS
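Inverse agonists were sought by their lowering of basal cAMP reporter luciferase output in HEK293 cells stably carrying constitutively active human GLP-1R, after 24 h compound treatment.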
PTHR1 ag = PTHR1 (human) receptor agonism; Potency, µM (doses to about 115 µM), usual class: activators; Q03431; hit rate 0.075% among 410,000; HEK293 GP2 PTHR1 cells, GloSensor cAMP luminescence, 1 h; AID 743266; also: nearly all actives have a fitted effect of over 55% in size
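HEK-293-derived GP2 cells expressing PTHR1 and a GloSensor cAMP reporter, 3,000/well, plated overnight, given luciferin plus IBMX (each 0.5 mM as added) for 1 h at 37 °C, then compound for 1 h at 37 °C. Luminescence was read after 15 min at room temperature.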
GLP1R ag = agonists of human GLP-1 receptor. P43220. HEK293 GLP-1R CRE-luciferase, luminescence, 4-6 h; cells express a hypersensitive GLP-1R form. Potency, µM (highest dose often 45.6 µM), most hits filed as activators. hit rate 0.007% among 380,000. AID 624172
A number is an active result; 0 = inactive; ? = inconclusive; - = no result given. This is a sample that favours compounds with a hit; in the whole collection about 1.7% have one here. Calls follow the shape of the dose curve; as a rule, active = well fitted curve in the direction sought with a large enough effect; inconclusive = small, poorly fitted or top-dose-only effect, or another doubt; inactive = no such curve, though single readings can be large; an effect the other way counts as inactive or inconclusive.

SMILES	HEK293 tox	GLP-1R inv ag	PTHR1 ag	GLP1R ag
CCOCN(C(=O)Cn1c(CC(C)C)nc2ccccc21)c1c(C)cccc1CC	0	11µM	0	0
COc1ccc(CNC(c2ccccc2)c2ccc(Cl)cc2)cc1 (configuration not stated)	0	?	0	0
CC1=Nc2cc(C(=O)NCCc3ccc(Cl)cc3)ccc2Sc2c(C)ccc(C)c21	?	2.82µM	0	0
COc1ccccc1NC(=S)NCCc1ccc(Cl)cc1	0	5µM	0	0
Cc1ccc(SCCNC(=O)CN(c2cccc(C)c2C)S(C)(=O)=O)cc1	0	?	0	0
C[C@@H](CSc1ccc(Br)cc1)CN1CC[C@H](NC(=O)OCc2ccccc2)CCC1=O	0	?	0	0
Cc1cccn2cc(CSc3nnc(Nc4ccc(C(C)C)cc4)s3)nc12	0	10µM	0	0
CC(C)(c1ccccc1)c1ccc(OCC2CO2)cc1 (configuration not stated)	0	0	0	0
CCCCn1c(C23CC4CC(CC(C4)C2)C3)n[nH]c1=S	0	7.1µM	0	0
Cc1ccc(SC[C@H](C)CN2CC[C@H](C)CCC2=O)cc1	0	?	0	0
Cc1c(NC(=O)c2cc3ccccc3o2)cccc1-n1cnnn1	0	0	0	0
COc1ccc(C(=O)C2CCCN(Cc3cc(Cl)ccc3O)C2)c(OC)c1 (configuration not stated)	0	?	0	0
CC(C)(C)OC(=O)N1CCC(c2c(C(=O)NC3CCN(Cc4ccccc4)CC3)cnn2-c2cccc(F)c2)CC1	0	0	0	-
CC[C@]12c3[nH]c4cc(-c5ccco5)ccc4c3CCN1C(=O)[C@@H](CC(=O)NCCC1=CCCCC1)C[C@@H]2C(=O)N1CCN(C(=O)c2ccco2)CC1	0	7.94µM	0	0
Cc1ccc(C)c(OCC(O)CN2CCc3ccccc3C2)c1C (configuration not stated)	0	8.9µM	0	0
c1cnc2cc3c(cc2n1)[C@@H]1CNC[C@@H]3C1	-	-	-	0
CC(C)CC(COCc1cccc(Cl)c1)N1CCN(C(=O)c2ccc(C(F)(F)F)cc2)CCC1=O (configuration not stated)	0	10µM	0	0
CC(=O)c1sc(NC(=O)C2CCN(C(=O)c3ccc(F)cc3)CC2)nc1-c1ccccc1	0	?	0	0
COc1ccc(C2(c3ccc(OC)cc3)NC(=O)N(CC(=O)N(C)C3CCC(C)CC3)C2=O)cc1 (configuration not stated)	0	?	0	0
O=C(CSc1nnc(-c2ccc(Cl)cc2)n1Cc1ccco1)NCc1ccc2c(c1)OCO2	0	10µM	?	0
Cc1ccc(C(C(=O)NCC2CCCO2)N(Cc2ccccc2)C(=O)c2ccc(-c3ccccc3)[nH]2)o1 (configuration not stated)	0	?	0	0
CC(C)(C)OC(=O)N1CCC[C@H]1c1nnc(SCc2c(F)cccc2Cl)o1	0	8.91µM	0	0
Cc1ccc(C(=O)NCCSc2c(C)[nH]c3ccccc23)cc1[N+](=O)[O-]	0	10µM	0	0
O=C(Nc1ccc([N+](=O)[O-])cc1)C(c1ccccc1)c1ccccc1	0	2.24µM	0	0
CCCCCC(=O)N1C[C@H](n2cc(-c3ccc(F)cc3)nn2)[C@@H](O)C[C@@H]1c1ccc(Cl)cc1	?	10µM	0	0
SMILES	HEK293 tox	GLP-1R inv ag	PTHR1 ag	GLP1R ag
Cc1c(C(=O)N(Cc2cccc(F)c2)C2CCS(=O)(=O)C2)oc2cc(Br)ccc12 (configuration not stated)	0	?	0	-
O=C1c2ccccc2-c2nnc(-c3ccc(F)cc3)cc21	0	0	0	0
O=C1CCCCC1Sc1nnc(-c2ccc3c(c2)OCO3)o1 (configuration not stated)	0	3.2µM	0	0
CN(C)CCCN(C(=O)c1sc2ccccc2c1Cl)c1nc2ccc(F)cc2s1	0	10µM	0	0
O=C(/C=C/c1cccc2ccccc12)c1ccncc1	?	8.9µM	0	0
CSc1ccc(NC(=O)NCCCN2CCC(Cc3ccccc3)CC2)cc1	?	7.9µM	0	0
CNCCC1Sc2ccccc2Oc2ccccc21 (configuration not stated)	0	10µM	0	0
Cc1n[nH]c(C)c1S(=O)(=O)N(CC(=O)NCc1ccccc1Cl)c1ccc(C(C)C)cc1	0	10µM	0	0
CC(C)N(CC(N)=O)C(=O)c1sc2cc(F)ccc2c1Cl	0	0	0	0
Cc1cc(S(=O)(=O)Nc2ccc(-c3ccc(N4CCCCCC4)nn3)cc2)c(C)cc1Cl	0	7.9µM	0	-
S=C(NCCCN1CCOCC1)N1CCN(c2nc(-c3ccccc3)cs2)CC1	0	?	0	0
